Source: ChEMBL document CHEMBL3433997, “St. Jude Leishmania screening dataset” (2016)
Where “and” joins values, the source holds several entries; their conditions need not be identical. Identical values can stand only once.

Legend:
Type in all cases: functional
[1] = target: Solute carrier family 2, facilitated glucose transporter member 1 (Homo sapiens) (UniProt P11166); test: ST_JUDE_LEISH: Cytotoxicity at 2uM final concentration against transgenic Leishmania Mexicana promastigotes LmGLUT1 that are glucose transport deficient and complemented with the human glucose transporter GLUT1. Activity is measured by DNA content using SYBR green in vitro
Chain of Solute carrier family 2, facilitated glucose transporter member 1 (Homo sapiens) (P11166 whole entry): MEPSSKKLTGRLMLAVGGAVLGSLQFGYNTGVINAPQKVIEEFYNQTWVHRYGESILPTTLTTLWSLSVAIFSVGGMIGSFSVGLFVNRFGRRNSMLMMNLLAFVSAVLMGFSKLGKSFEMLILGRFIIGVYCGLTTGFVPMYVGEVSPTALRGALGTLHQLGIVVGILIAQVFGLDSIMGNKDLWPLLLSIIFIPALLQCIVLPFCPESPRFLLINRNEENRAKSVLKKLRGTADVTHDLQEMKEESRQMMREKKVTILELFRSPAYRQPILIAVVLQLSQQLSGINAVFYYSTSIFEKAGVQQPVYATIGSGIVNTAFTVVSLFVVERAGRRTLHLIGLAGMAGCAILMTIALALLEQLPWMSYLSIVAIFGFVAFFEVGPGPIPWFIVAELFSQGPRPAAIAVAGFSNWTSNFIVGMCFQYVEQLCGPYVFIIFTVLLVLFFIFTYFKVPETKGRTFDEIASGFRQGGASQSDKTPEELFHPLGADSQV

[2] = target: Hexose transporter 1 (Plasmodium falciparum) (UniProt O97467); test: ST_JUDE_LEISH: Cytotoxicity at 2uM final concentration against transgenic Leishmania Mexicana promastigotes LmPfHT that are glucose transport deficient and complemented with the Plasmodium falciparum hexose transporter. Activity is measured by DNA content using SYBR green in vitro
[3] = target: Glucose transporter (Leishmania mexicana) (UniProt O61059); test: ST_JUDE_LEISH: Cytotoxicity at 2uM final concentration against transgenic Leishmania Mexicana promastigotes LmGT2 that are glucose transport deficient and complemented with the L. Mexicana glucose transporter 2. Activity is measured by DNA content using SYBR green in vitro

Row | SMILES | inhibition [1] | inhibition [2] | inhibition [3]
1 | CCOc1cc(C=Cc2nc(O)c3ccccc3n2)cc(Cl)c1O | 5.1% | 4.12% | 2.7%
2 | Cc1cccc(Cn2ccc3c4c(N)nc(N)nc4ccc32)c1 | 80.8% | 81.5% | 81.5%
3 | C[C@@H]1CC[C@H](NC(=O)[C@H](CC2CCCC2)NC(=O)N2CCNCC2)C(=O)CN1S(=O)(=O)c1ccccn1 | 1.44% | 0.17% | -0.32%
4 | Cc1noc(-c2ccc(NC[C@@H](C)NC[C@H](O)c3cccc(Cl)c3)cc2)n1 | 3.79% | 3.1% | 4.26%
5 | Cc1nnc(Sc2ncnc3scc(-c4ccc(F)cc4)c23)s1 | 2.38% | 3.03% | 1.02%
6 | Cc1cccc2nc(-c3ccc(-c4ccc(NC(=O)c5cncn5C)cc4)s3)[nH]c12 | 11.3% | 9.8% | 7.26%
7 | CCOc1cc(N)c2nc3ccc([N+](=O)[O-])cc3cc2c1 | 16.1% | 20.1% | 6.39%
8 | Cc1ccc(C(=O)Nc2ccc(Cl)c(N3CCN(CCc4ccccc4)CC3)c2)cc1 | 4.14% | 8.02% | 6.51%
9 | CCN(CC)CCN(Cc1ccc(-c2ccc(C(F)(F)F)cc2)cc1)C(=O)Cn1c(/C=C/c2ccco2)nc(=O)c2ccccc21 | -0.7% | -0.97% | -1.26%
10 | Cc1cccc2nc(-c3cccc(-c4cccc(NC(=O)Nc5ccsc5)c4)c3)[nH]c12 | 4.96% | 4.46% | 6.15%
11 | CN=C(S)NN=C(C)c1ccccn1 | 2.61% | -4.43% | -1.99%
12 | Cc1cc(N2CCCC2)nc(Nc2ccc(NC(=O)COc3ccccc3)cc2)n1 | 6.11% | 6.84% | 2.07%
13 | CCN(CCCN1CCCCC1)c1cc(C)nc(Nc2ccc(F)c(C(F)(F)F)c2)n1 | -1.41% | -1.38% | -0.24%
14 | CN1CCCC1CCNC(=O)[C@H](CC1CCCCC1)NC(=O)c1ccc(O)c(-c2ccc(Cl)c(Cl)c2)c1 (stereo partly specified) | 8.26% | 10.3% | 6.63%
15 | COc1ccc(Cn2c(N3CCN(S(=O)(=O)c4ccc(OC)cc4)CC3)nc3c2c(=O)n(CC2CC2)c(=O)n3CC2CC2)cc1 | 0.89% | -0.86% | -1.39%
16 | C=CCn1c(Cc2ccccc2)nnc1Sc1ccc(C#N)c([N+](=O)[O-])c1 | 3.36% | 3.11% | 2.02%
17 | CCc1ccc(-n2c(NC(=O)c3ccccc3)nc3ccc(S(=O)(=O)NC(C)C(C)C)cc32)cc1 (stereo unspecified) | -1.74% | -1.8% | -1.72%
18 | CC(C)(C)c1ccc(CNC(=O)/C=C/c2ccc(CNC3CCNCC3)cc2)cc1 | -1.23% | -1.07% | -1.84%
19 | COc1ccc(CCN2CCC(CN(C)Cc3cnn(-c4ccccc4)c3)CC2)cc1 | 4.24% | 6.13% | 7.63%
20 | CCOCCCn1c(=N)c(C(=O)NCc2ccc(F)cc2)cc2c(=O)n3cccc(C)c3nc21 | 4.22% | 10.1% | -1.34%
21 | Fc1ccccc1COc1ccc(Nc2ncnc3ccc(-c4nnc(C(F)(F)F)o4)cc23)cc1Cl | 6.41% | 5.31% | 2.13%
22 | Cc1cc(N2CCN(CC3CCN(C)CC3)CC2)nc(Nc2ccc(Cl)cc2)n1 | 0.56% | 0.64% | 2.21%
23 | CC(C#N)Cc1ccc(-c2cnc(N)c3cc(-c4ccnc(N)n4)ccc23)cc1 (stereo unspecified) | 5.38% | 3.48% | -0.93%
24 | COc1ccc2ncc(F)c([C@H](O)CN3CCC(NCc4ccc5c(c4)NC(=O)CO5)CC3)c2c1 | 1.17% | 0.49% | 1.56%

Row | SMILES | inhibition [1] | inhibition [2] | inhibition [3]
25 | Oc1ccc(CCNc2nc(NCc3ccccc3Oc3ccc(C(F)(F)F)cc3)nc(N3CCNCC3)n2)cc1 | -0.98% | -1.74% | -2.4%
26 | COc1ccc(Nc2nc(N)c3cc(OC)c(OC)cc3n2)cc1OC | 9.02% | 7.54% | 5.87%
27 | Cc1cccc2nc(-c3cccc(-c4ccc(NC(=O)c5c[nH]cn5)cc4)c3)[nH]c12 | -0.79% | -0.73% | -1.26%
28 | O=S(=O)(Nc1cccc(CCN2CCC(N3CCCCC3)CC2)c1)c1ccccc1C(F)(F)F | 1.15% | 0.31% | -2.06%
29 | Cc1noc(C)c1-c1ccc2c(Nc3nccc4ccccc34)c(C(N)=O)cnc2c1 | 103% | 89.7% | 102%
30 | O=C(N[C@@H](Cc1ccccc1)[C@H](O)CNCCC(F)(F)F)c1cccc(CCC2CC2)c1 | 0.82% | 1.82% | 2.39%
31 | Nc1nc(N)c2c(ccc3c2ccn3Cc2ccccn2)n1 | 86.5% | 92% | 78%
32 | CCCOc1cc(OCCC)cc(-c2ccc(C(=O)Nc3ccc4ccc(C)nc4c3)c(=O)[nH]2)c1 | 1.35% | 0.78% | 3.33%
33 | N#Cc1ccc(-c2ccc(C(=O)NCCCCN3CCC(c4cn(CCCO)c5ccccc45)CC3)cc2)cc1 | 2% | 1.61% | 1.21%
34 | O=C(NCc1ccc(F)cc1)c1cc(Br)cc(N2CCN(c3ccncc3)CC2)c1 | 7.75% | 6.55% | 4.17%
35 | CCNC(=O)Nc1ccc(-c2cnc(N)c(-c3nc4ccc(OC)cc4[nH]3)c2)cc1 | 3.5% | 4.42% | 3.1%
36 | CCc1cc2c(N)nc(N)nc2nc1-c1ccccc1 | 4.22% | 3.93% | 0.81%
37 | O=C(NCCCCN1CCCC2c3ccc(O)cc3CCC21)c1ccc(-c2ccccc2)cc1 (stereo unspecified) | 0.24% and 13.2% | 1.39% and 1.92% | 0.13% and -0.76%
38 | CCNc1cc(C(=O)N[C@@H](Cc2ccccc2)[C@H](O)CNC(C)Cc2cccc(Cl)c2)cc(N2CCCCS2(=O)=O)c1 (stereo partly specified) | 0.81% | 2.5% | -1.63%
39 | O=C(C=Cc1ccc(Cl)c(Cl)c1)NCCCCCN1CCC(CCCNC(=O)C2CC2c2ccccc2)CC1 (stereo unspecified) | 1.26% | 0.65% | 1.16%
40 | O=C(/C=C/c1ccc(Cl)c(Cl)c1)NCCCCCCN1CCCN(C(=O)Nc2ccc(F)c(F)c2)CC1 | 0.72% | 0.44% | 2.39%
41 | COc1c(C2CCN(CCCCNC(=O)c3ccc(-c4ccc(C#N)cc4)nc3)CC2)ccc2c1CCCC2 | 1.52% | 2.03% | 0.52%
42 | Cc1ccc(NC(=S)N2CCCN(CCCCCNC(=O)/C=C/c3ccc(Cl)c(Cl)c3)CC2)cc1Cl | -0.25% | -1.02% | 0.36%
43 | CC1=C(C(=O)OC(C)C)C(c2ccccc2Cl)C2=C(CC(c3ccccc3)CC2=O)N1 (stereo unspecified) | 7.11% | 6.69% | 7.36%
44 | COc1ccc2nccc(NC(=O)OC3CCC(NCc4ccc5c(n4)NC(=O)CS5)CC3)c2c1 (stereo unspecified) | 4.53% | 4.67% | 3.92%
45 | COc1cc(C)nc2ccc(NC(=O)Nc3ccc4nc(C)cc(OC)c4c3)cc12 | 8.47% | 6.65% | 8.59%
46 | CC(C)c1cc(Oc2c(I)cc(CCCc3ncc[nH]3)cc2I)ccc1O | 9.35% | 9.42% | 6.8%
47 | CC=CCON1C(=N)NC(=N)NC1(C)C | 1.93% | 1.47% | 1.8%
48 | O=C(CCc1c[nH]cn1)Nc1ccc(-c2ccc(-c3nc4ccccc4[nH]3)cc2)cc1 | 19.3% | 16.7% | 15.2%

Row | SMILES | inhibition [1] | inhibition [2] | inhibition [3]
49 | N#Cc1ccc(CNCCCCCCCNCc2ccc(-c3ccccc3)cc2)cc1 | 4.19% | 5.01% | 5.28%
50 | N#Cc1ccc2c(c1)CCN(CCCn1c(-c3ccc4ccccc4c3)nc3ccncc31)CC2 | 15.1% | 16.1% | 10.4%
51 | Cc1cc(N[C@@H](CC(C)C)C(=O)NCCc2ccccc2)nc(NCC2CCCCC2)n1 | 6.58% | 6.23% | 3.37%
52 | Cc1cc(NC(=O)Nc2cccc(N(C)C)c2)c2ccccc2n1 | 2.29% | 2.59% | 1.12%
53 | Cc1cc(C2CCN(CCCCNC(=O)c3ccc(NC(=O)c4ccc(Cl)cc4)cc3)CC2)c(C)cc1OC(C)C | -1.59% | -1.19% | -1.68%
54 | CCc1ccc(CN2CCC(CNC(=O)c3cc(-c4ccccc4F)cs3)C2)cc1 (stereo unspecified) | 1.55% | -3.47% | 1.83%
55 | CS(=O)(=O)Nc1cccc(-c2cnc3[nH]cc(-c4cccc(CN)c4)c3c2)c1 | 4.77% | 3.29% | 3.74%
56 | N=C(Nc1nc(-c2ccccn2)cc2ccccc12)c1cccc(Cl)c1 | 50.7% | 48.7% | 18.1%
57 | Nc1nc(N)c2c(Sc3ccc(F)cc3)cccc2n1 | 6.11% | 6.64% | 7.67%
58 | COc1cc(CCN(C)Cc2ccc(OC)c(OC)c2)ccc1NC(=O)c1cccc2c(O)c3cccc(F)c3nc12 | 3.49% | 1.84% | 3.27%
59 | O=C(Cc1cccc(Cl)c1)Nc1ccc(N2CCC(NCc3ccc4ncccc4c3)CC2)cc1 | 12.6% | 13.6% | 8.71%
60 | Cc1ccccc1Oc1ccc(Nc2ccnc(Nc3cccc(C(N)=O)c3)n2)cc1C(F)(F)F | 4.26% | 3.48% | 1.52%
61 | O=C(NC1CCN(Cc2ccc3c(c2)OCCO3)CC1)c1ccc(-c2cccc(Cl)c2)s1 | 5.55% | 5.55% | 6.98%
62 | COc1cccc(C(O)CNc2ccnc(Nc3ccc(Cl)cc3)n2)c1 (stereo unspecified) | 6% | 5.73% | 1.85%
63 | N=C(N)c1ccc(NC(=O)Cc2nc3cc(C(=N)N)ccc3[nH]2)cc1 | -0.77% | -0.09% | -0.08%
64 | N#Cc1ccc(-c2ccc(C(=O)NCCCCN3CCC(c4nc5ccccc5[nH]4)CC3)cc2)cc1 | 2.16% | 2.21% | 2.69%
65 | COc1ccc(-c2ccc(NC(=O)c3ccc(C#N)cc3)cc2)cc1CN1CCN(C)CC1 | 4.24% | 1.9% | 2.76%
66 | CN(C)CCOc1ccc(-c2cc(-c3ccc(Cl)c(O)c3)c(-c3ccncc3)o2)cc1 | 4.55% | -0.72% | 4.9%
67 | FC(F)(F)c1ccc2c(NCCCNc3ccnc4cc(C(F)(F)F)ccc34)ccnc2c1 | -2.25% | 3.22% | -4.41%
68 | CN(CCCN(C)c1cc(NC(=O)c2cccc(F)c2)ccn1)Cc1cccc(O)c1 | -2.2% | 0.99% | -0.68%
69 | CCN(CC)CCNC(=O)c1ccc(NC(=O)c2ccc(-c3cc(NC(=O)CC4CCCC4)ccc3C)cc2)cc1 | 2.1% | 1.64% | 2.4%
70 | c1nc(CCNc2nc(Nc3ccc4c(c3)OCO4)nc(NC3CCCC3)n2)c[nH]1 | 1.6% | 2.73% | 0.99%
71 | CCOC(=O)c1ccc(NC(=O)Nc2cccc(-c3ccc(-c4nc5cc(C(F)(F)F)ccc5[nH]4)cc3)c2)cc1 | -0.08% | 1.53% | 0.3%
72 | CCCCN1C(=O)C2CC(=O)CC(C3CCCCC3)C2C1=O (stereo unspecified) | 0.97% | 0.42% | 2.77%
